Data reported in PubChem BioAssay AID1159580 (chemical genetic matrix, 2015).
“And” between values parts separate entries of the source, which are not always exact repeats. Identical values can stand only once. Hit rate of the full screen: of about 5,500 compounds, about 2,000 (36%) were called active. Not shown: some 18% with an inconclusive outcome. No stated cut-off is given here; in the data, active means normalized growth mostly below about 0.91 (no sharp cut-off); inconclusive means no clear call, values can overlap the other calls; inactive means mostly above about 0.92. Some of the results follow.

Assay: chemical genetic growth profiling, strain panel (AID 1159580);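 further: tested at 20 µM; growth read once vehicle control cultures reached saturation at 30 °C; 1 = growth at the plate median or of vehicle wells; lower values mean less growth of the strain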
Conditions: S. cerevisiae deletion strains, growth OD

Measured: normalized growth

O=C(/C=C/c1ccccc1)c1ccc(O[C@@H]2O[C@H](CO)[C@@H](O)[C@H](O)[C@H]2O)cc1O
inactive: locus YAL021C, strain ccr4, active compounds read low 0.97 | locus YAL026C, strain drs2, active compounds read low 0.923 | locus YAL030W, strain snc1, active compounds read low 0.933 | locus YBR009C, strain hhf1, active compounds read low 0.935 | locus YBR021W, strain FUR4, active compounds read low 0.883 | locus YBR171W, strain sec66, active compounds read low 0.914 | locus YBR229C, strain ROT2, active compounds read low 0.922 | locus YBR279W, strain paf1, active compounds read low 0.96 | locus YCL011C, strain gbp2, active compounds read low 0.938 | locus YCL016C, strain dcc1, active compounds read low 0.925 | locus YCL069W, strain vba3, active compounds read low 0.96 | locus YCR088W, strain abp1, active compounds read low 0.923 | locus YDL005C, strain med2, active compounds read low 0.955 | locus YDL035C, strain GPR1, active compounds read low 0.926 | locus YDL040C, strain nat1, active compounds read low 0.937 | locus YDL074C, strain BRE1, active compounds read low 0.861 | locus YDL101C, strain DUN1, active compounds read low 0.943 | locus YDR069C, strain doa4, active compounds read low 0.974 | locus YDR137W, strain rgp1, active compounds read low 0.947 | locus YDR162C, strain NBP2, active compounds read low 0.944 | locus YDR195W, strain ref2 1 | locus YDR334W, strain swr1, active compounds read low 0.95 | locus YDR335W, strain msn5, active compounds read low 0.938 | locus YDR392W, strain spt3, active compounds read low 0.787 | locus YEL003W, strain gim4, active compounds read low 0.931 | locus YEL037C, strain rad23, active compounds read low 0.945 | locus YEL061C, strain CIN8 (second series), active compounds read low 0.928 | locus YER015W, strain faa2, active compounds read low 0.938 | locus YER111C, strain swi4, active compounds read low 0.935 | locus YFR010W, strain ubp6, active compounds read low 0.951 | locus YGL078C, strain dbp3, active compounds read low 0.948 | locus YGL167C, strain pmr1, active compounds read low 0.947 | locus YGL227W, strain vid30, active compounds read low 0.932 | locus YGL248W, strain PDE1, active compounds read low 0.936 | locus YGR252W, strain gcn5, active compounds read low 0.79 | locus YHR013C, strain ard1, active compounds read low 0.941 | locus YHR027C, strain rpn1, active compounds read low 0.957 | locus YHR030C, strain SLT2, active compounds read low 0.922 and 0.953 | locus YHR079C, strain IRE1, active compounds read low 0.918 | locus YHR142W, strain chs7, active compounds read low 0.882 | locus YIL066C, strain RNR3, active compounds read low 0.906 | locus YIL073C, strain SPO22, active compounds read low 0.956 | locus YJL092W, strain hpr5, active compounds read low 0.926 | locus YJL095W, strain BCK1 (second series), active compounds read low 0.944 | locus YJL095W, strain BCK1, active compounds read low 0.923 and 0.945 | locus YJL115W, strain asf1, active compounds read low 0.941 | locus YJL129C, strain trk1, active compounds read low 0.897 | locus YJL154C, strain vps35, active compounds read low 0.942 | locus YJL166W, strain qcr8, active compounds read low 0.928 | locus YJL187C, strain SWE1 (second series), active compounds read low 0.93 | locus YJL187C, strain SWE1, active compounds read low 0.95 | locus YJR043C, strain POL32, active compounds read low 0.893 | locus YJR066W, strain TOR1, active compounds read low 0.857 | locus YJR075W, strain HOC1, active compounds read low 0.913 | locus YKL009W, strain mrt4, active compounds read low 0.906 | locus YKL160W, strain elf1, active compounds read low 0.911 | locus YKL190W, strain CNB1, active compounds read low 0.934 | locus YKR026C, strain gcn3, active compounds read low 0.933 | locus YKR091W, strain srl3, active compounds read low 0.938 | locus YLL041C, strain sdh2, active compounds read low 0.937 | locus YLR027C, strain aat2, active compounds read low 0.937 | locus YLR039C, strain RIC1, active compounds read low 0.918 | locus YLR058C, strain SHM2, active compounds read low 0.93 | locus YLR113W, strain HOG1, active compounds read low 0.937 | locus YLR221C, strain rsa3, active compounds read low 0.934 | locus YLR258W, strain gsy2, active compounds read low 0.916 | locus YLR262C, strain YPT6 (second series), active compounds read low 0.911 | locus YLR262C, strain YPT6, active compounds read low 0.949 | locus YLR320W, strain mms22, active compounds read low 0.894 | locus YLR357W, strain rsc2, active compounds read low 0.929 | locus YML032C, strain rad52, active compounds read low 0.916 | locus YML120C, strain ndi1, active compounds read low 0.933 | locus YMR058W, strain fet3, active compounds read low 0.931 | locus YMR125W, strain sto1, active compounds read low 0.938 | locus YMR205C, strain PFK2, active compounds read low 0.922 | locus YMR231W, strain pep5, active compounds read low 0.947 | locus YMR307W, strain GAS1, active compounds read low 0.692 | locus YNL067W, strain RPL9B, active compounds read low 0.945 | locus YNL071W, strain lat1, active compounds read low 0.942 | locus YNL183C, strain NPR1, active compounds read low 0.911 | locus YNL209W, strain ssb2, active compounds read low 0.937 | locus YNL233W, strain BNI4, active compounds read low 0.877 | locus YNL248C, strain rpa49, active compounds read low 0.896 | locus YNL322C, strain KRE1 (second series), active compounds read low 0.921 | locus YNL322C, strain KRE1, active compounds read low 0.936 | locus YNR049C, strain mso1, active compounds read low 0.919 | locus YNR052C, strain pop2, active compounds read low 0.92 | locus YOL006C, strain TOP1, active compounds read low 0.879 | locus YOL012C, strain htz1 1.32 | locus YOR001W, strain rrp6, active compounds read low 0.953 | locus YOR061W, strain CKA2, active compounds read low 0.933 | locus YOR070C, strain gyp1, active compounds read low 0.93 | locus YOR080W, strain dia2, active compounds read low 0.948 | locus YOR106W, strain vam3, active compounds read low 0.9 | locus YOR231W, strain MKK1, active compounds read low 0.952 | locus YOR270C, strain vph1, active compounds read low 0.925 | locus YOR290C, strain snf2, active compounds read low 0.941 | locus YPL051W, strain arl3, active compounds read low 0.931 | locus YPL055C, strain LGE1, active compounds read low 0.901 | locus YPL240C, strain hsp82, active compounds read low 0.932 | locus YPL256C, strain CLN2, active compounds read low 0.889
active: locus YBL061C, strain skt5, active compounds read low 0.886 | locus YBR023C, strain chs3, active compounds read low 0.912 | locus YBR231C, strain swc5, active compounds read low 0.899 | locus YCL029C, strain bik1, active compounds read low 0.889 | locus YCL061C, strain MRC1, active compounds read low 0.919 | locus YDL185W, strain tfp1, active compounds read low 0.885 | locus YDL192W, strain arf1, active compounds read low 0.829 | locus YDR001C, strain nth1, active compounds read low 0.916 | locus YDR101C, strain arx1, active compounds read low 0.892 | locus YDR159W, strain sac3, active compounds read low 0.855 | locus YDR297W, strain sur2, active compounds read low 0.921 | locus YDR318W, strain mcm21, active compounds read low 0.892 | locus YDR388W, active compounds read low 0.877 | locus YDR502C, strain sam2, active compounds read low 0.882 | locus YEL061C, strain CIN8, active compounds read low 0.918 | locus YER016W, strain bim1, active compounds read low 0.921 | locus YER110C, active compounds read low 0.869 | locus YER155C, strain BEM2 (second series), active compounds read low 0.853 | locus YER155C, strain BEM2, active compounds read low 0.912 | locus YER167W, strain BCK2, active compounds read low 0.9 | locus YGL086W, strain mad1, active compounds read low 0.885 | locus YGL173C, strain kem1, active compounds read low 0.899 | locus YGL240W, strain doc1, active compounds read low 0.853 | locus YGL253W, strain hxk2, active compounds read low 0.902 | locus YGR135W, strain pre9, active compounds read low 0.886 | locus YHR079C, strain IRE1 (second series), active compounds read low 0.886 | locus YHR094C, strain hxt1, active compounds read low 0.888 | locus YHR129C, strain ARP1, active compounds read low 0.91 | locus YHR200W, strain rpn10, active compounds read low 0.873 | locus YIL125W, strain kgd1, active compounds read low 0.895 | locus YIR030C, strain dcg1, active compounds read low 0.881 | locus YJL134W, strain LCB3, active compounds read low 0.917 | locus YJL164C, strain tpk1, active compounds read low 0.91 | locus YJL168C, strain set2, active compounds read low 0.888 | locus YKL068W, active compounds read low 0.905 | locus YKL085W, strain MDH1 (second series), active compounds read low 0.902 | locus YKL085W, strain MDH1, active compounds read low 0.902 | locus YKR001C, strain vps1, active compounds read low 0.819 | locus YLL001W, strain dnm1, active compounds read low 0.896 | locus YLL026W, active compounds read low 0.924 | locus YLR102C, strain apc9, active compounds read low 0.891 | locus YLR268W, strain sec22, active compounds read low 0.88 | locus YLR330W, strain CHS5, active compounds read low 0.904 | locus YLR342W, strain FKS1 (second series), active compounds read low 0.767 | locus YLR342W, strain FKS1, active compounds read low 0.865 | locus YLR370C, strain arc18, active compounds read low 0.91 | locus YLR371W, strain rom2, active compounds read low 0.756 | locus YLR384C, strain iki3, active compounds read low 0.907 | locus YLR418C, strain cdc73, active compounds read low 0.739 | locus YML016C, strain PPZ1, active compounds read low 0.909 | locus YML124C, strain tub3, active compounds read low 0.897 | locus YMR078C, strain ctf18, active compounds read low 0.9 | locus YMR129W, active compounds read low 0.91 | locus YMR223W, strain ubp8, active compounds read low 0.877 | locus YNL250W, strain rad50, active compounds read low 0.892 | locus YNL271C, strain bni1, active compounds read low 0.858 | locus YNL298W, strain CLA4, active compounds read low 0.884 | locus YNL307C, strain MCK1, active compounds read low 0.887 | locus YOL147C, strain pex11, active compounds read low 0.903 | locus YOR069W, strain VPS5, active compounds read low 0.917 | locus YOR083W, strain WHI5, active compounds read low 0.859 | locus YOR136W, strain idh2, active compounds read low 0.912 | locus YOR144C, strain elg1, active compounds read low 0.886 | locus YOR184W, strain ser1, active compounds read low 0.864 | locus YOR265W, strain rbl2, active compounds read low 0.926 | locus YOR316C, strain cot1, active compounds read low 0.9 | locus YPL078C, strain atp4, active compounds read low 0.891 | locus YPL106C, strain sse1, active compounds read low 0.811 | locus YPL241C, strain CIN2, active compounds read low 0.916 | locus YPR119W, strain clb2, active compounds read low 0.885 | locus YPR141C, strain kar3, active compounds read low 0.877 | locus YPR163C, strain tif3, active compounds read low 0.899 | locus YPR167C, strain met16, active compounds read low 0.916 | strain wtn01, active compounds read low 0.859
